Screens (PubChem)
Sm TGR block = S. mansoni TGR enzyme inhibition; Potency, µM (doses to about 114 µM), for inactives: at the highest dose activity change, negative = inhibition, actives largely listed as inhibitors; purified TGR, DTNB reduction, TNB absorbance 405 nm; Q962Y6; actives 3% (n = 360,000); further: potency means the concentration at half of the fitted maximal effect; nearly all actives have a fitted effect of over 60% in size
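First, TGR (20 nM dispensed) and NADPH were mixed with compound. Second, a 15 min room-temperature incubation followed. Third, further NADPH and then DTNB were added to start the reaction. Finally, TNB absorbance was monitored kinetically.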
Pf growth 96h = P. falciparum growth inhibition at 96 hours; actives 6.9% (n = 320,000); P. falciparum luciferase reporter growth, 96 h; AID 504834; Potency, µM (doses to about 28.7 µM), for inactives: top-dose activity change, negative = inhibition, actives largely listed as inhibitors; further: potency means the concentration at half of the fitted maximal effect
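Parasite growth measured via integrated firefly luciferase reporter in P. falciparum. Infected erythrocytes at 2% hematocrit, 0.05% parasitemia final were treated 96 hours at 37 C under 5% CO2, and luminescence was read.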
FBPA Giardia inh = blocks Giardia fructose-bisphosphate aldolase activity | A8B2U2 | purified Giardia FBPA | Potency, µM (doses to about 59.6 µM), for inactives: at the top dose activity, negative = inhibition, hits mostly inhibitors | actives 0.71% (n = 290,000) | AID 2451; further: potency means the concentration at half of the fitted maximal effect; nearly all actives have a fitted effect of over 55% in size
Target sequence (A8B2U2 whole entry, looked up): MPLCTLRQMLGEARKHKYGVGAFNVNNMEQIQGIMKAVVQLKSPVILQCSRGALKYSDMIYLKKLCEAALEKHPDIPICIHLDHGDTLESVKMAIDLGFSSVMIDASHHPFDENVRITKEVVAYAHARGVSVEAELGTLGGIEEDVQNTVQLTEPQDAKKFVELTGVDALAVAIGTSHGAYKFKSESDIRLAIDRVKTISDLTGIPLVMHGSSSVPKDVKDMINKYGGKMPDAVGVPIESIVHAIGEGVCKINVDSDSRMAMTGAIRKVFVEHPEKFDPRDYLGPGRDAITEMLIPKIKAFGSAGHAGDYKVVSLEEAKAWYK
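Giardia FBPA (40 nM reagent) was preincubated 10 min at RT with compound (up to 57.5 uM final), then substrate plus GAPDH/TPI/NAD/arsenate coupling system with diaphorase/resazurin was added; resorufin fluorescence (525/598 nm) was read after 20 min.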
Pf growth 48h = P. falciparum growth inhibition at 48 hours (one generation); P. falciparum luciferase growth in erythrocytes, 48 h; actives 5.9% (n = 310,000); AID 504832; Potency, µM (doses to about 28.7 µM), for the others: top-dose activity change, negative = inhibition, most hits filed as inhibitors; further: potency means the concentration at half of the fitted maximal effect
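Erythrocytes infected with P. falciparum carrying an integrated firefly luciferase reporter (2% hematocrit, 0.1% parasitemia final) were exposed to compounds in RPMI 1640 with 0.5% Albumax at 37 C, 5% CO2. Growth inhibition was scored as reduced luminescence.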
HCMV inh = human cytomegalovirus inhibition; HFF cells, HCMV-luciferase reporter, 72 h; active compounds read low; activity change, negative = inhibition, % at 57.5 µM; actives 4.5% (n = 410,000); AID 1259415; in the data active means activity change below about -60%; inconclusive means no clear call, values can overlap the other calls; inactive means above about -39%
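Cell-based, HFFs, 1000 cells/well, 16 h 37C; cpds in DMSO + HCMV-luc, MOI 1 PFU/cell; 72 h 37C; OneGlo luminescence after 5 min RT; norm. to buffer vs Salinomycin 10uM.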
* marks the source's active call; other numbers are inactive results; ? = inconclusive; / = no result given; + = active, no number; [ ] = remark or other dose. Most compounds without a hit are left out; they make up all but 14% or so of the library. Unless noted, the call rests on the fitted dose curve; in most records, active means well fitted curve in the direction sought with a large enough effect; inconclusive means small, poorly fitted or top-dose-only effect, or another doubt; inactive means no such curve, though single readings can be large; an effect the other way counts as inactive or inconclusive. On the % scale 0 is the no-effect control and ±100 the full control effect.

SMILES | Sm TGR block | Pf growth 96h | FBPA Giardia inh | Pf growth 48h | HCMV inh
COc1ccc(NC(=O)CSc2nc3nc(C)cc(C)c3c(=O)[nH]2)cc1OC | / | / | / | / | 0.0
CC(C)C[C@H]1CN=C(N(C)C)N1CCCCc1ccccc1 | 1.4% | ? | / | 5.22µM* | ?
CCOC(=O)N1CCC(N2Cc3cccc(C(=O)O)c3C2=O)CC1 | 2.7% | 11.5% | 2.9% | -0.8% | 14.7
O=[N+]([O-])c1ccccc1-c1cc(-c2cc(Cl)ccc2O)n[nH]1 | -13.3% | -0.3% | 3.9% | ? | -2.2
Cc1ccc(Oc2nc3ccccn3c(=O)c2/C=C(\C#N)C(=O)NC2CCS(=O)(=O)C2)c(C)c1 (stereo unspecified) | -1.3% | 10.4µM* | / | ? | -9.4
O=C1C=C(c2cccc(Br)c2)C[C@@H](c2ccc3c(c2)OCO3)C1 | -10.8% | ? | / | 4.65µM* | -9.5
CN[C@@H]1[C@H](O[C@H]2[C@@H](O[C@@H]3[C@@H](O)[C@@H](O)[C@@H](N=C(N)N)[C@@H](O)[C@@H]3N=C(N)N)O[C@@H](C)[C@]2(O)CO)O[C@H](CO)[C@@H](O)[C@@H]1O | / | / | 4.4%[21.7 µM] | / | /
Cc1oc2ccc(OC(=O)c3cccs3)cc2c1C(=O)OC(C)C | -1.4% | 18.2% | 3.0% | 38.0% | -2.9
COc1cccc(-c2nn(C)c3sc(C(=O)N4CCOCC4)cc23)c1 | 0.4% | 2.33µM* | -7.1% | / | 89.8
O=C1NC(=O)C(Cc2cccs2)C(=O)N1 | 39.8µM* | 4.6% | 3.0% | 15.3% | 23.3
Cc1nc2ccccc2n1-c1ccccc1 | 0.0% | -15.6% | -0.9% | -0.7% | 12.2
COc1ccc(-c2nc(C)c(CCNC(=O)C(=O)Nc3cc(C)cc(C)c3)s2)cc1OC | 2.4% | / | / | / | 14.4
O=C(CSc1nnc(-c2ccco2)o1)c1ccccc1 | 25.1µM* | ? | -14.2% | ? | 71.8
COc1ccc(NC(=O)C[C@H]2C(=O)N(c3ccc(Br)cc3)C[C@@H]2CSC)cc1 | / | / | / | / | 2.2
COc1ccc(CC2SC(=Nc3ccc(F)cc3)NC2=O)cc1 (stereo unspecified) | 4.3% | -25.0% | 0.4% | 2.94µM* | -38.3
Cc1cc(C)cc(N(C(=O)c2sc(C)nc2C)C(C(=O)NCc2ccco2)c2ccccc2)c1 (stereo unspecified) | -12.3% | 11.7µM* | 0.4% | ? | ?
Cc1cc(S(=O)(=O)N2CCN(Cc3noc(CCC(=O)N4CCCCC4)n3)CC2)ccc1F | -15.5% | / | / | / | -109.8*
CCOc1ccccc1NC(=O)COC(=O)C12CC3CC(CC(O)(C3)C1)C2 | -2.2% | 21.6% | / | 57.3% | 5.9
CCOC(=O)c1ccc(NC(=O)CC2SC(=NC)N(C)C2=O)cc1 (stereo unspecified) | -7.0% | 182.9% | -0.4% | 0.0% | -19.3
CCOC(=O)N1CCC(N2Cc3cccc(C(=O)NCc4ccc(OC)cc4)c3C2=O)CC1 | -3.2% | -0.9% | -3.6% | 7.38µM* | /
COc1ccc(NC(=O)CN(c2ccccc2OC)S(C)(=O)=O)c(OC)c1 | -1.0% | / | / | / | 15.1
c1ccc(-c2cnc(CSc3nnc4ccccn34)o2)cc1 | 10µM* | / | ? | 186.9% | 150.7
O=S(=O)(/C=C/c1ccccc1)Oc1ccccc1 | -22.0% | 3.29µM* | 6.4% | / | 2.0
Cc1ccc2c(c1)C(=O)C(=O)N2CCCOc1ccccc1C | ? | ? | -11.3% | 24.2% | -14.7
Cc1csc(NC(=O)C2CCCN(S(=O)(=O)c3cnc[nH]3)C2)n1 (stereo unspecified) | -0.6% | 11.7µM* | 2.4% | / | 22.5
SMILES | Sm TGR block | Pf growth 96h | FBPA Giardia inh | Pf growth 48h | HCMV inh
O=C(COc1ccccc1)Nc1ccncc1 | 0.0% | 10.0% | 5.0% | 17.8% | -35.1
CCOC(=O)/C=C(\C)Sc1cc(O)c2ccccc2c1O | 0.794µM* | 1.65µM* | 7.06µM* | 1.47µM* | -100.1*
Cc1cccc(/C=N/n2c(C)cc(C)c(C#N)c2=O)c1 | 0.1% | ? | 3.0% | 5.22µM* | -12.0
CCOC(=O)C1CCN(C(c2ccc(OCC)cc2)c2c(O)cc(C)n(CCOC)c2=O)CC1 (stereo unspecified) | 10µM* | / | / | / | -4.9
CC1CC(C)CN(C(=O)CSc2ncnc3sccc23)C1 (stereo unspecified) | -12.1% | 69.0% | / | -12.5% | ?
NS(=O)(=O)c1ccc(NC(=O)c2cc(-c3cccs3)nc3ccccc23)cc1 | 24.0% | 0.415µM* | 4.1% | 26.1% | 6.0
CCCCC(=O)NC(=S)Nc1c(C)cc(Br)cc1C | -21.2% | -11.0% | 4.0% | 2.0% | -26.7
Cn1cnc2cc(NCc3cccs3)ccc21 | ? | 10.4µM* | 1.3% | 51.8% | -5.8
Cc1cccc(/C=N/n2c(C)nnc2C)c1 | 0.0% | 1.5% | 1.2% | 27.1% | 87.8
CCOC(=O)C1CCN(c2ncnc3c2oc2ccccc23)CC1 | -0.5% | 11.7µM* | -2.7% | 14.1% | 41.1
Cc1ccc(S(=O)(=O)CC(C)(O)C(=O)Nc2cccc(C(F)(F)F)c2)cc1 (stereo unspecified) | 0.9% | 9.4% | -14.5% | -11.0% | 25.8
Cn1c(=O)n(C)c2cc(N3CCOCC3)c(NC(=O)c3cccc(Cl)c3)cc21 | -6.2% | 1.65µM* | 9.6% | -0.4% | 2.7
O=C1c2sccc2-c2cccc3cccc1c23 | / | / | / | / | -21.9
CC(C)n1c(NCCc2ccccc2)nc2c1c(=O)n(C)c(=O)n2C | -13.9% | -14.9% | -4.5% | -12.4% | -87.4*
C[C@@]12CC[C@@H](C3=C(CCC3)C1)N2c1ccccc1 | / | / | / | / | 3.6
COc1ccccc1C(CNC(=O)c1ccco1)N1CCCC1 (stereo unspecified) | -17.8% | 20.1% | / | -7.7% | 0.0
O=C(CN1CCN(CN2C(=O)NC3(CCCCCC3)C2=O)CC1)Nc1ccc(F)cc1 | ? | -5.7% | / | -20.0% | -8.8
COc1cc(OC)cc(C(=O)Nc2ccc(N3CCN(C(=O)c4cccs4)CC3)cc2)c1 | -9.9% | 8.2% | / | ? | -15.5
C[C@@H]1CN([C@H](C)CO)C(=O)c2cc(NC(=O)Nc3ccc(C(F)(F)F)cc3)ccc2O[C@H]1CN(C)Cc1ccc(Cl)c(Cl)c1 | / | / | / | / | -96.6*
Cn1nnnc1Sc1ncnc2scc(-c3ccc4c(c3)OCO4)c12 | / | / | / | / | -86.1*
CCNc1ncc2nc(-c3cn(C)c4ccccc34)c(=O)n(Cc3ccc(F)cc3)c2n1 | / | / | -10.0% | / | /
COc1ccc(/C(C)=N/NC(=O)CNC(=O)/C=C\c2ccccc2OC)c(OC)c1 | -16.8% | -13.2% | 1.3% | ? | -20.5
CCCc1ccc(Oc2cn[nH]c2-c2ccc(O)cc2O)cc1 | -25.6% | -16.6% | -28.4% | ? | -67.8*
